Shiga inhibitor = A qHTS for Small Molecule Inhibitors of Shiga Toxin; Vero cells, Shiga toxin protein synthesis inhibition reporter; inhibition, % at 38.7 µM; 9.2% of 290,000 active; AID 2315, 2010; in the data active = inhibition mostly above about 28%, no sharp cut-off; inactive = mostly below about 43%; note: 0% is about no effect
HCV inhibitor = qHTS Assay for Inhibitors of Hepatitis C Virus (HCV); Potency, µM (series often up to 41.8 µM), without a hit: at the top dose activity change, negative = inhibition, most hits filed as inhibitors; Huh7.5.1 HCVcc-Cre infection, luciferase reporter, 44 h; AID 651820, 2012; 3.4% of 340,000 active; note: potency is the fitted concentration of half-maximal effect; % is set by controls: 0 for no effect and ±100 for the full control effect
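1,000 cells/well; 4 h culture; + compound; + HCVcc-Cre (~0.5 moi); 44 h; luciferase substrate, RT 15 min; read 15 sec.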
Cycloheximide cs = Cycloheximide Counterscreen for Small Molecule Inhibitors of Shiga Toxin; max response, %; AID 2314, 2010; 12% of 300,000 active; cell reporter, cycloheximide protein synthesis inhibition counterscreen; in the data active = max response mostly above about 13%, no sharp cut-off; inactive = mostly below about 14%; note: read at 38.3 µM for the half of the compounds with a filed dose; 0% is about no effect
Pf growth 48h = Primary qHTS for delayed death inhibitors of the malarial parasite plastid, 48 hour incubation; 5.9% of 310,000 active; Potency, µM (series often up to 28.7 µM), for the others: at the top dose activity change, negative = inhibition, hits mostly inhibitors; P. falciparum luciferase growth in erythrocytes, 48 h; AID 504832, 2011; note: potency is the fitted concentration of half-maximal effect; % is set by controls: 0 for no effect and ±100 for the full control effect
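Cell-based growth assay: transgenic P. falciparum expressing firefly luciferase, cultured in red cells within RPMI 1640 containing 0.5% w/v Albumax, 24 mM bicarbonate and gentamycin. A drop in luciferase activity indicates inhibition.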
Pf growth 96h = Primary qHTS for delayed death inhibitors of the malarial parasite plastid, 96 hour incubation; P. falciparum luciferase reporter growth, 96 h; Potency, µM (series often up to 28.7 µM), without a hit: top-dose activity change, negative = inhibition, most hits filed as inhibitors; 6.9% of 320,000 active; note: potency is the fitted concentration of half-maximal effect; % is set by controls: 0 for no effect and ±100 for the full control effect
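P. falciparum expressing integrated firefly luciferase, in erythrocytes at 2% hematocrit, 0.05% parasitemia, incubated with compounds 96 h at 37 C, 5% CO2. Growth inhibition read as loss of luminescence; two-generation exposure targets delayed-death apicoplast inhibitors.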
HCMV antiviral = qHTS Assay for inhibitors of the human cytomegalovirus (HCMV); activity change, negative = inhibition, % at 57.5 µM; AID 1259415, 2018; 4.5% of 410,000 active; HFF cells, HCMV-luciferase reporter, 72 h; hits give low values; in the data active = activity change below about -60%; inconclusive = no clear call, values can overlap the other calls; inactive = above about -39%; note: % is set by controls: 0 for no effect and ±100 for the full control effect
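Screen run at 2 compound doses on HFFs infected with reporter HCMV, MOI 1 PFU/cell. Luciferase activity from cell lysates at 72 h post infection gave inhibition relative to buffer-only and Salinomycin wells.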
Active calls of the source: *; ? = inconclusive; . = no result shown; ! = a repeat was not active. An excerpt weighted towards active compounds, which were near 21% of everything screened. Unless noted, calls come from the whole dose curve; as a rule, active = well fitted inhibition curve with a large enough effect; inconclusive = small, poorly fitted or top-dose-only effect, or another doubt; inactive = no such curve, though single readings can be large or run the other way.

SMILES	Shiga inhibitor	HCV inhibitor	Cycloheximide cs	Pf growth 48h	Pf growth 96h	HCMV antiviral
CN(C)CCNC(=S)Nc1ccc(Cl)cc1Cl	30	10%	23*	23%	20%	8
COc1ccc(CCNC(=O)c2cc(-c3cc(Cl)ccc3O)n[nH]2)cc1OC	-4	?	-1	?	-22%	?
Cc1[nH]c2ccccc2c1C(=O)CSc1ccc(F)cc1	52	-17%	23*	0%	?	25
Cn1c(SCc2ccccc2Cl)nc2c1c(=O)[nH]c(=O)n2C	-20	3%	-2	?	?	-13
Cn1c(=O)c2c(ncn2CC(=O)OCC(=O)c2ccc(OC(F)F)cc2OC(F)F)n(C)c1=O	.	.	.	.	.	12
Cc1ccc(C(=O)Nc2ccccc2C(=O)N2CCCCC2C)cc1 (stereo not drawn)	24	-9%	6	-16%	12µM*	42
CC(=O)Nc1cc(C(=O)NCc2ccccc2)ccc1Sc1ccc(C)cc1	.	.	.	.	.	-29
COCC(=O)Nc1cc(Sc2ccccc2)ccc1N=C(NC(=O)OC)NC(=O)OC	.	.	.	5%	-7%	.
O=c1[nH]c(-[n+]2ccc3ccccc3c2)c(/C=N/N=C(\[O-])c2ccccc2)s1	40	16%	17*	23%	3%	?
COc1ccc(N(CC(=O)N2CCN(c3ccccc3)CC2)S(=O)(=O)c2c(C)noc2C)cc1	-16	-12%	-2	.	-28%	-26
O=C(Nc1ccc(-c2nc3c(ccc4ccccc43)o2)cc1)c1ccco1	29	-28%	26*	.	1.9µM*	-4
CN(Cc1ccc(OC(F)F)cc1)C(=O)c1cccc(S(=O)(=O)N2CCN(c3ccccc3)CC2)c1	.	5µM*	.	.	.	-63*
CC1(c2ccc(Cl)cc2)CC(C)(C)N(C(=O)c2ccccc2)c2ccccc21 (stereo not drawn)	.	.	.	.	.	-83*
CC(=O)Nc1ccc2c3c(cccc13)C(=O)N(c1ccccc1)C2=O	1	-6%	-4	9%	9%	-60*
NS(=O)(=O)c1ccc(CCNC(=O)CN2C(=O)COc3ccc(S(=O)(=O)N4CCCC4)cc32)cc1	-10	1%	1	33%	?	-28
COc1ccc(/C=N/NC(=O)CN(C)C(=O)OCc2ccccc2)cc1OC	16	3%	-4	0%	?	5
CC(C)(C)c1ccc(C(=O)NCCc2csc(-c3ccc(Cl)cc3)n2)cc1	.	.	.	.	.	-11
Cc1ccc(/C=C/C(=O)N2CCN(S(=O)(=O)/C=C/c3ccccc3)CC2)o1	13	8%	1	3%	5.9µM*	55
COc1cccc(-c2nn(-c3ccc(F)cc3)cc2C(=O)NCC2CCCO2)c1 (stereo not drawn)	.	11%	.	-4%	2%	-25
O=C(NC1CC1)C1CCN(S(=O)(=O)c2cc(Cl)ccc2Cl)CC1	-20	0%	1	-4%	0.083µM*	?
Cc1ccc2cc(NC(=O)Cc3ccccc3)ccc2n1	92*	-2%	53*	263%	135%	88
CCCc1ncc(CN2CCCC(C(=O)Nc3ccc(-c4cccc(OC)c4)cc3)C2)cn1 (stereo not drawn)	15	?	20*	?	?	?
COc1ccc2c(c1)nc(SCC(=O)C(C)(C)C)n2C	8	17%	10	32%	149%	-26
CN(C)CCCN(C(=O)c1ccc(S(=O)(=O)N2CCCCCC2)cc1)c1nc2ccc(F)cc2s1	-12	?	9	?	?	3
O=Cc1ccc(-c2ccc(F)cc2)o1	13	-6%	-1	4%	?	-14
SMILES	Shiga inhibitor	HCV inhibitor	Cycloheximide cs	Pf growth 48h	Pf growth 96h	HCMV antiviral
O=Cc1c(Sc2ccccn2)nc2ccccn2c1=O	9	35µM*	-6	?	?	149
Cc1nn(-c2ccccc2)cc1/C=N/NC(=O)c1cccs1	102*	-9%	44*	-12%	-3%	10
O=C1C(n2ccc3ccccc32)c2ccccc2N1Cc1ccc(Cl)nc1 (stereo not drawn)	.	.	.	.	.	2
CCCN(CCC)C(=O)Cn1c(=O)n(-c2ccc(CC)cc2)c(=O)c2ccc(C(=O)NCCc3ccccc3)cc21	.	.	.	.	.	-7
C=CCCC1CN(CC=C)S(=O)(=O)c2c(F)cccc2O1 (stereo not drawn)	.	.	.	.	.	-8
CNc1ccc([N+](=O)[O-])cc1	.	-8%	.	62%	24%	23
O=C(N/N=C/c1c[nH]c2ccccc12)c1cc(-c2ccc3ccccc3c2)n[nH]1	64*	10µM*	49*	-45%	3%	-19
Cc1onc(-c2c(Cl)cccc2Cl)c1C(=O)N=S(C)(=O)c1ccccc1 (stereo not drawn)	-4	13%	1	?	10µM*	23
Cc1cc(=O)c(C(=O)O)nn1-c1ccc(Cl)cc1	-5	16%	-1	31%	101%	-5
CCOC(=O)N1CCN(C(=O)CSc2nnc(-c3cccc(OC)c3)o2)CC1	27	-27%	-3	9.3µM*	.	24
S=C(N/N=C/c1ccccc1)N1CCOCC1	57*	-6%	40*	-29%	?	32
NCc1nc2cccnc2n1Cc1ccccc1Cl	.	.	.	.	.	3
CCC(Sc1nc2cc3c(cc2c(=O)n1CCCC(=O)NCc1ccc2c(c1)OCO2)OCO3)C(=O)NCCCOC (stereo not drawn)	.	.	.	.	.	-20
COc1cccc(C2CC(c3c(F)cccc3Cl)n3nc(N)nc3N2)c1 (stereo not drawn)	-6	7%	-3	?	8%	81
CCSc1nc2sc3c(c2c(=O)n1-c1ccc(OC)cc1)CCN(C)C3	-13	?	-2	?	?	-31
O=C(c1ccc(F)c(S(=O)(=O)N2CCOCC2)c1)N1CCN(c2ncccn2)CC1	.	2%	.	60%	-23%	18
CC1CCCC(C)N1C(=O)CSc1nnc(CSc2ncccn2)n1C (stereo not drawn)	12	.	-4	-6%	10µM*	33
Cc1cccc(Cn2c(SCc3ccc(C(=O)NC4CCCCC4)cc3)nc3cccnc32)c1	.	.	.	.	.	-83*
CCc1ccc(C(=O)NNc2cc(Cl)cc(Cl)c2)cc1	9	-14%	10	?	-19%	-20
COc1cc(/C=C2\C(=N)N3N=C(S(C)(=O)=O)SC3=NC2=O)ccc1OS(=O)(=O)c1ccc(C)cc1	20	13%	24*	-12%	?	-36
CC(C)c1ccc(NC(=O)CSc2ncccc2C(=O)Oc2cccc([N+](=O)[O-])c2)cc1	36*	2%	46*	75%	?	-14
O=C(N/N=C/c1cccs1)c1ccccn1	111*	2%	33*	363%	406%	114
Cc1ccc(CN2CCc3c(OCc4ccc(F)cc4)cccc3C2=O)cc1	9	?	-1	?	?	-81*

High-throughput results (PubChem)
